Outcome data for two molecules are collected here from PubChem BioAssay AID2081 (NMMLSC, 2009).

For this test, the target named is Bcl-2-like protein 2 (Homo sapiens) (UniProt Q92843). The experiment in a line: Bcl-W/Bim complex disruptors – biochemical, multiplexed, bead-based flow cytometry, HTS hits, confirmation (AID 2081).

Structures are written as SMILES. Active and inactive are the calls of the source. How the calls were made is not given here.

Sequence of Bcl-2-like protein 2 (Homo sapiens) (Q92843 whole entry, looked up): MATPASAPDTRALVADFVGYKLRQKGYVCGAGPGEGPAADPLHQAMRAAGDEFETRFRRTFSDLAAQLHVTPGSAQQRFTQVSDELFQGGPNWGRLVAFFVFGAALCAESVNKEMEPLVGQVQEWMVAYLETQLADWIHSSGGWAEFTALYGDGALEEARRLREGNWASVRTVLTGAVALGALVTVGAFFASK

Take `O=C1NC(=O)C(=Cc2ccc(-c3cc(Cl)ccc3[N+](=O)[O-])o2)C(=O)N1`: the outcome was inactive.
With `O=C1NC(=O)C2(Cc3c(nc4ccccn4c3=O)N3CCCCCC32)C(=O)N1Cc1ccccc1` (configuration not stated), the result was inactive.
